GIRK2 activator: Activates human GIRK2-containing potassium channels. P48051. HEK293 GIRK2/NPY4 cells, thallium flux fluorescence. activation (% efficacy), % for hits at 37.5 µM. 34,000 tested, under 10 active;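 active = primary screen hit, no activity in plain HEK293 cells, and in GIRK2-only cells above 5% efficacy rising with concentration; inactive = the rest, including fluorescent compounds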;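 note: efficacy is normalized control-subtracted fluorescence 15 s after thallium addition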
Target sequence (P48051 whole entry, looked up): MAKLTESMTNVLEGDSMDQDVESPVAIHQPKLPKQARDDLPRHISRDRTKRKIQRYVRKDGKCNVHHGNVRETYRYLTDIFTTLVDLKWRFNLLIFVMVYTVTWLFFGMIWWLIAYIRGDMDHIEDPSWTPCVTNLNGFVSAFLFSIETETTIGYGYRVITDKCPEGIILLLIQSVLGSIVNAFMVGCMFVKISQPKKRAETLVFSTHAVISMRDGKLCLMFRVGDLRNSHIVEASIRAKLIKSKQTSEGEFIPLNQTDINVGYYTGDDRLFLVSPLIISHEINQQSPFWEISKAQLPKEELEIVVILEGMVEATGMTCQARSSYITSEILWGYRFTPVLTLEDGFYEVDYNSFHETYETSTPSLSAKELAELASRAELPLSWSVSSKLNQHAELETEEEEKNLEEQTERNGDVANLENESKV
GluA2 TARP mod: modulates AMPAR-stargazin complexes. O88602+P19491. HEK293 GluA2+stargazin, membrane potential dye (FDSS), glutamate EC50; hits were called plate by plate, in both directions. calls only at 30 µM. 3.5% of 40,000 active;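 active = any of four per-well response measures lying three or more SD from its plate-wide compound average, in either direction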
* hit, by the source's call; i = inactive; · = no result given; + = active, no number. Many of the other results were omitted from the sample, so hits are more common in it than they were.

SMILES	GIRK2 activator	GluA2 TARP mod
COc1ccc(S(=O)(=O)NCC(c2ccsc2)N2CCc3ccccc3C2)cc1OC (centres undefined)	i	i
CCOc1ccc(-c2ccc(=O)n(Cc3ccc(Br)cc3)n2)cc1	i	i
CC(=O)N1CCc2c(sc(NC(=O)c3ccc(S(=O)(=O)C(C)C)cc3)c2C(N)=O)C1	i	+
CC(C)(C)N1CC(c2nc3ccccc3n2Cc2ccccc2Cl)CC1=O (centres undefined)	·	+
CC(=O)Nc1ccc(S(=O)(=O)NCC2CCN(Cc3ccco3)CC2)cc1	i	i
O=C(NCCc1ccsc1)C1(c2ccc(Cl)cc2)CCCC1	i	+
Cc1nnc(NC(=O)CCc2csc(NS(=O)(=O)c3ccccc3)n2)s1	i	+
O=C(NCc1cccs1)c1nnn(-c2ccccc2)c1CSc1ncccn1	i	i
COc1ccc(C2(CNC(=O)c3ccncc3)CCCC2)cc1	i	i
O=C(Cc1cccc2ccccc12)NCC1CCN(C(=O)c2ccccc2F)CC1	i	i
O=C(Nc1ccc(S(=O)(=O)Nc2nccs2)cc1)c1nc(-c2cnccn2)no1	i	+
CC(=O)Nc1ccc(S(=O)(=O)NCCn2nc(C)cc2C)cc1	i	i
Cc1ccc(NC(=O)c2sccc2S(=O)(=O)N2CCN(c3ccccc3F)CC2)cc1F	i	·
COC(=O)c1ccc(C(=O)NCC(c2ccccc2Cl)N(C)C)cc1 (centres undefined)	i	i
Cc1cc(C)c(S(=O)(=O)NCC2CCN(C3CCCC3)CC2)cc1C	i	i
COc1cc2cc(CNc3ccc(C)cc3)c(=O)n(CC(=O)Nc3cccc(Cl)c3)c2cc1OC	i	i
O=C(NCc1ccccc1Cl)c1coc(NC(=O)c2ccco2)n1	i	i
CCOC(=O)N1CCC(NC(=O)C(=O)NCCC2=CCCCC2)CC1	i	i
CCn1nc(C)cc1C(=O)Nc1nc(-c2cc(Cl)sc2Cl)cs1	i	i
O=C(NCC(O)(c1cccs1)C1CC1)NC1CCCCC1 (centres undefined)	i	+
COc1ccc(OC)c2sc(N(CCN3CCOCC3)C(=O)c3ccn(C)n3)nc12	i	i
O=C(c1ccc([N+](=O)[O-])cc1)N(Cc1ccncc1)c1nc2c(F)cccc2s1	i	i
O=C(c1ccc(Cl)c(S(=O)(=O)N2CCOCC2)c1)N1CCc2ccccc21	·	+
CC(C(=O)Nc1cc(Cl)ccc1O)N1C(=O)c2ccccc2S1(=O)=O (centres undefined)	i	+
CS(=O)(=O)N1CCN(C(=O)C2CN(C(=O)c3cccs3)C2)CC1	i	i
SMILES	GIRK2 activator	GluA2 TARP mod
COc1ccc(CNC(=O)Cn2nc3c(c2NC(=O)c2ccc(C)c(C)c2)CSC3)cc1	i	i
CC(C)S(=O)(=O)c1ccc(C(=O)Nc2nc(-c3ccc(Cl)s3)cs2)cc1	·	i
COC(=O)c1ccc(CSc2c(CC(C)C)cnc3c2c(=O)n(C)c(=O)n3C)cc1	·	i
O=C(Nc1ccc(-n2cnnn2)cc1)C1COCC(=O)N1Cc1ccccc1 (centres undefined)	i	i
c1ccc2c(N3CCOCC3)nnc(N3CCOCC3)c2c1	i	i
COc1ccc(C(CNC(=O)c2ccc3ccccc3c2)N2CCOCC2)cc1 (centres undefined)	·	+
COC(=O)N1CCC(CNS(=O)(=O)/C=C/c2ccccc2)CC1	i	i
Cc1ccnc(Nc2ccc(NCCNS(=O)(=O)c3ccc(F)cc3)nn2)c1	i	+
Cc1cc(C)c2c(n1)nn1c(NCCN(C)C)cc(C)nc21	i	+
Cn1c(=O)c2cc(C(=O)NCCCN3CCOCC3)sc2n(C)c1=O	i	+
COc1ccc(-c2noc(C3CCN(S(=O)(=O)c4ccc(Cl)cc4)CC3)n2)cc1	i	i
Cc1ccc(C(=O)N2CCCc3ccccc32)cc1S(=O)(=O)N1CCOCC1	·	+
Cc1nccn1CC1CCN(C(=O)NCCc2ccccc2)CC1	i	i
O=C(/C=C/c1ccco1)NCCC(O)c1cccs1 (centres undefined)	i	i
CCOc1ccc2nc(NC(=O)COc3nccc(C)n3)sc2c1	i	·
Cc1ccc(S(=O)(=O)NCc2ccccc2)c(C)c1N(C)S(=O)(=O)c1ccccc1	·	i
CC(C)NC(=O)CSc1nnc(N2CCN(c3ccc(F)cc3)CC2)s1	i	+
O=C(NCc1nc(-c2ccccc2)no1)c1csc(-c2cnccn2)n1	i	i
O=C(NCc1cccc(I)c1)N1CCOCC1	·	i
CCOC(=O)CN1CCN(c2nc3c(c(=O)[nH]c(=O)n3C)n2CCc2ccccc2)CC1	·	+
NC(=O)c1cccc(Oc2ncccn2)c1	i	·
O=c1[nH]nc(SCc2ccccc2F)n2nc(-c3ccc(F)cc3)cc12	i	·
O=C(Cc1ccc(Cl)cc1)NCC1CCN(Cc2ccco2)CC1	i	·
Cn1c(=O)[nH]c(=O)c2c1nc(N1CCN(CC(N)=O)CC1)n2Cc1ccccc1	·	+
Cn1ccc(C(=O)N(CCN2CCOCC2)c2nc3ccccc3s2)n1	i	+
SMILES	GIRK2 activator	GluA2 TARP mod
O=C(CN1CCN(c2ccc(Cl)cc2)C1=O)NCCc1c[nH]c2ccccc12	i	i
C=CCN1CC(c2nc3ccccc3n2Cc2ccccc2Cl)CC1=O (centres undefined)	·	i
O=C(Cc1ccc(F)cc1)Nc1cc(-c2cccs2)nn1CCO	i	i
Cc1cc(C)c2c(n1)nn1c(N3CCN(Cc4ccccc4)CC3)cc(C)nc21	i	+
Cn1c(-c2ccccc2)nn(CCNC(=O)/C=C/c2ccccc2)c1=O	i	i
COc1ccc(OC)c(S(=O)(=O)Nc2ccc3c(c2)N(S(=O)(=O)c2cccs2)CCC3)c1	i	+
COc1ccc(Cl)cc1NC(=O)Cc1csc(-n2cccc2)n1	i	i
COc1ccc(CNC(=O)c2sccc2S(=O)(=O)N2CCN(c3ccccc3F)CC2)cc1	i	·
COc1ccc(C2(CNS(=O)(=O)c3c(C)n[nH]c3C)CCCC2)cc1	i	+
CCn1nc(C(=O)N=c2sc3cc(OC)ccc3n2CCSC)cc1C	i	·
COc1ccc(C)cc1S(=O)(=O)Nc1ccc2c(c1)N(C(=O)C(C)(C)C)CC2	i	i
COc1ccc2nc(-c3ccc(C)c(NS(=O)(=O)c4ccc(C)c(C)c4)c3)cn2n1	i	·
Cn1c(=O)[nH]c(=O)c2c1nc(N1CCN(CC(N)=O)CC1)n2Cc1cccc(Cl)c1	·	i
COCCCn1c(N)c(S(=O)(=O)c2cc(C)ccc2C)c2nc3ccccc3nc21	i	i
COc1ccc(C)cc1S(=O)(=O)N1CCN(c2ccc(-c3ccccc3)nn2)CC1	i	i
COc1ccc(S(=O)(=O)N2CCC3(CC2)NC(=O)N(C)C3=O)c(OC)c1OC	i	i
Cc1nnsc1C(=O)N1CCC(CNC(=O)c2c(-c3ccccc3Cl)noc2C)CC1	i	i
COc1nn(C)cc1C(=O)NCc1n[nH]c(=O)c2ccccc12	i	+
Cn1cc(/C=C2\SC(=O)N(CCC(=O)O)C2=O)c2ccccc21	·	i

Compound activity: PubChem BioAssay, several laboratories
